# TRPM1 prom inh: inhibitors of MITF-driven TRPM1 promoter in melanoma cells | SK-MEL-5 TRPM1 promoter luciferase, 24 h | inhibition, % at 12.5 µM | 330,000 compounds, 0.83% hits | AID 488899;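 active = mean inhibition across replicates of 60% or more, whatever share of single replicates reaches that level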
# CF NFkB inh: blocks PAF-induced NF-kB reporter in cystic fibrosis cells; KKLEB NF-kB-GFP reporter, GFP fluorescence overnight; inhibition, % at 5 µM; 360,000 compounds, 0.86% hits; AID 588850;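 active = at least 50% inhibition at 5 µM, scaled per plate between neutral and stimulator controls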;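 note: PAF is a Pseudomonas aeruginosa culture filtrate used as stimulus; plate controls were PAF-stimulated DMSO wells for no effect and unstimulated DMSO wells for full effect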
# Peg3 prom inh: inhibitors of Peg3 promoter | HeLa PEG-Prom luciferase reporter, luminescence, overnight | inhibition, % at 20 µM | 360,000 compounds, 1.7% hits | AID 588405;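 active = inhibition of at least 50% at 20 µM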
# KKLEB tox: counter-screen for CF NF-kB inhibitors: cytotoxicity; activity change (cytotoxicity), % at 5 µM; 360,000 compounds, 0.36% hits; KKLEB CF airway cells viability, ATPlite luminescence, overnight; stronger effect = lower value; cells stimulated with P. aeruginosa culture filtrate;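 active = corrected activity change at or below -50% at 5 µM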
# HIF-2a inh: blocks HIF-2a reporter activity; 360,000 compounds, 0.72% hits; inhibition, % at 18.8 µM; 786-0 RCC cells HIF-2a reporter, luciferase luminescence, overnight;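 active = inhibition of the luminescence signal of 40% or more relative to plate controls, in a single-dose primary screen at 18.75 µM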
# ABHD5 PLIN5 PPI: blocks binding of human ABHD5 to perilipin-5; Q00G26+Q8WTS1; Split G. princeps luciferase complementation, luminescence, 4 h; inhibition, % at 4 µM; 360,000 compounds, 0.78% hits; AID 602281;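 active = inhibition above the mean inhibition across every tested compound plus 3 SD, cut at about 22% in these data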;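 note: 0% = DMSO only wells and the 100% control is not disclosed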
# Target sequence (Q00G26 whole entry, looked up): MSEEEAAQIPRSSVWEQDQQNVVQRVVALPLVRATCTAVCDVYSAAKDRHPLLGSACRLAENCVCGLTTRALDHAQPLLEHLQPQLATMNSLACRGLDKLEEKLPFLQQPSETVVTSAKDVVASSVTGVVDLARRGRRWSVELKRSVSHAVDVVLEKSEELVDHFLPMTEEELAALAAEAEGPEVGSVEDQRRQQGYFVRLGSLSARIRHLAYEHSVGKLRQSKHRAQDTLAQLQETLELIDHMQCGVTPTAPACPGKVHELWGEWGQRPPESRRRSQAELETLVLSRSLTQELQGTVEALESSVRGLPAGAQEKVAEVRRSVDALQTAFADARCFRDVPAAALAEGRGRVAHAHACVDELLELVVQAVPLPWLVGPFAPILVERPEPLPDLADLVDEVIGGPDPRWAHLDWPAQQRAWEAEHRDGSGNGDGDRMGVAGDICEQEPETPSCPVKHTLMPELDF
# Target sequence (Q8WTS1 whole entry, looked up): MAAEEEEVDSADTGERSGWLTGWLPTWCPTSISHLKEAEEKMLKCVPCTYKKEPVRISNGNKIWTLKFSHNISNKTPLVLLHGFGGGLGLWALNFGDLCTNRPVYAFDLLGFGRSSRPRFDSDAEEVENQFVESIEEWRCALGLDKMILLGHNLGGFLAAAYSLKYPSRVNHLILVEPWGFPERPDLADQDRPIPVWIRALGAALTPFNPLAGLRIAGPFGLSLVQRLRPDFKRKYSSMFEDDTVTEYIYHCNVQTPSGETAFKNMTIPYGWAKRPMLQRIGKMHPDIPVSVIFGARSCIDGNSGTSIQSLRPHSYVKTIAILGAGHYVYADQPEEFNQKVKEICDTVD
# CF NFkB conf: confirmation of cystic fibrosis induced NF-kB inhibitors | shares compounds with CF NFkB inh | KKLEB CF airway cells, PAF-induced NF-kB-GFP fluorescence, overnight | inhibition, % at 5 µM | 1,300 compounds, 64% hits; in the data active = inhibition above about 40%;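 note: stimulus PAF is a Pseudomonas aeruginosa filtrate and not platelet activating factor; plate controls were DMSO wells with stimulus for no effect and unstimulated DMSO wells for full effect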
# Numbers without * were called inactive; i = inactive; . = no result shown; ! = repeats disagree. Rows were chosen to be rich in hits. Some 3.1% of all compounds tested hit in one or more screens of this group.
SMILES,TRPM1 prom inh,CF NFkB inh,Peg3 prom inh,KKLEB tox,HIF-2a inh,ABHD5 PLIN5 PPI,CF NFkB conf
COc1cc(C2c3cc4c(cc3C3OC(=O)C2C3CO)OCO4)cc(OC)c1OC (stereo not given),.,53.3*,-1.4,-37.0,24.3,2.1,74.5*
CC(=O)c1c(O)cc2c3c1OC(C)(C)C1CCC(C)(CC31)O2 (stereo not given),.,74.1*,43.9,-23.5,12.5,1.4,65.5*
COc1cc(OC)cc(-c2c(C#Cc3ccsc3)c3cc(-c4cccc5[nH]cc(C=O)c45)ccc3n2C)c1,7.9,73.2*,53.8*,-13.8,-41.5,5.0,-33.2
CC(=O)Nc1ccc(S(=O)(=O)N2c3ccccc3C(C)=CC2(C)C)cc1,34.5,54.0*,22.4,-17.3,33.5,-3.4,64.6*
N#Cc1ccccc1NC(=O)COC(=O)/C=C/c1cn(-c2ccccc2)nc1-c1ccc(Cl)cc1,25.1,5.4,27.3,-32.8,15.0,-3.1,.
CCOc1cc2c(cc1O)C(=NO)CC1C2CCC2(C)C(O)CCC12 (stereo not given),53.1,52.4*,0.7,-27.9,31.5,4.5,75.0*
Cc1cc(C)nc(NC(N)=NCCc2c[nH]c3ccccc23)n1,36.3,4.8,31.1,4.1,26.1,7.0,.
COc1ccc2nc(C)cc(Nc3ccc(C(=O)O)cc3)c2c1,5.1,-2.6,9.5,-2.1,19.3,4.3,.
CCOC(=O)c1c(C)[nH]c(C(=O)COC(=O)c2ccco2)c1C,-28.2,12.5,-81.2,-21.7,-2.6,-4.8,.
Cc1[nH]nc2c1-c1nc3ccccc3nc1C(C)(C)C2,41.5,51.4*,22.4,-13.9,22.9,1.4,54.3*
O=C(NCc1cccnc1)c1ccc(Cn2c(=S)[nH]c3ccc(Br)cc3c2=O)cc1,1.4,51.5*,-6.3,-41.9,11.1,-0.5,38.2
CCC(=O)O[C@]1(C(=O)CCl)[C@@H](C)C[C@H]2[C@@H]3CCC4=CC(=O)C=C[C@]4(C)[C@@]3(F)[C@@H](O)C[C@@]21C,-29.8,77.2*,1.1,16.7,24.0,11.4,17.9
CN(C)CCCN(C(=O)c1ccc(S(=O)(=O)N(C)C2CCCCC2)cc1)c1nc2ccc(F)cc2s1,29.6,-12.4,10.3,-2.1,1.1,12.1,.
O=C(N/N=C/c1coc2ccc(Cl)cc2c1=O)c1ccc(O)cc1,13.0,51.0*,15.9,-9.9,12.2,8.6,16.4
CCOc1ccc(-c2n[nH]c(=S)c3ccccc23)cc1,-3.7,0.1,-20.0,5.0,-11.4,-5.6,.
COc1ccc(-n2cc(-c3ccccc3)c3c(N4CC(C)OC(C)C4)ncnc32)cc1 (stereo not given),0.6,82.5*,63.8*,-15.9,28.1,-6.8,71.5*
O=C1CCCCCN1C(=O)c1ccccc1,-1.8,9.7,5.4,-4.4,-1.7,-6.5,.
COc1cc(O)c(C(C)=O)c2c1C=CC(C)(C)O2,-1.2,4.1,3.4,17.0,7.0,-1.6,.
CN(C)CCCN(C(=O)c1ccc(Br)s1)c1nc2cc3c(cc2s1)OCCO3,17.2,-5.3,-25.2,-7.6,-52.5,11.0,.
Cc1sc2ncnc(N3CCC(C(=O)N(C)CC(=O)Nc4ccccc4Cl)CC3)c2c1C,3.9,46.4,48.9,-3.4,22.2,8.4,.
COc1cc(C(=O)N/N=C/c2coc3ccc(Cl)cc3c2=O)ccc1O,-5.6,61.4*,0.4,-14.8,19.4,10.0,38.7
CC(O)Cc1cn(CC(=O)N2CCN(C(=O)OC(C)(C)C)CC2)nn1 (stereo not given),-0.7,-3.0,6.8,5.9,18.5,5.3,.
Cc1ccc2nc(SCC(=O)Nc3cc(C(F)(F)F)ccc3N3CCOCC3)[nH]c2c1,i,50.2*,15.0,-8.4,21.0,-6.8,77.6*
COc1nc(OC)nc(Oc2ccc(Cl)cc2[N+](=O)[O-])n1,13.8,-6.6,12.2,8.4,16.3,-5.1,.
COC(=O)N1C(=O)[C@@](c2ccccc2)(C2CCCC2)N1C(=O)OC,30.2,67.2*,50.1*,-16.2,34.9,-2.0,45.7*
SMILES,TRPM1 prom inh,CF NFkB inh,Peg3 prom inh,KKLEB tox,HIF-2a inh,ABHD5 PLIN5 PPI,CF NFkB conf
O=C(COC(=O)c1ccccc1)Nc1ncc([N+](=O)[O-])s1,-28.5,7.7,-64.1,22.6,-81.1,-8.9,.
Cc1ccc(C(=O)Nc2cccc(C(F)(F)F)c2)cc1NC(=O)c1nccnc1N,-2.4,59.2*!,9.8,-44.5,12.3,1.6,78.1*
CCCn1c(C)cc(C(=O)COC(=O)c2ccc(Cl)c(S(=O)(=O)N3CCCC3)c2)c1C,-11.1,15.6,-94.1,-8.8,-125.7,-4.8,.
CCN(CC)S(=O)(=O)c1ccc(S(=O)(=O)N2CCCC(C(=O)NC3CC3)C2)cc1 (stereo not given),28.6,14.4,1.0,1.7,11.8,2.5,.
O=C(c1ccc(S(=O)(=O)N2CCCC2)cc1)N1CCCCCC1,-0.6,-13.9,-1.7,17.6,14.9,0.8,.
Cc1nn(-c2nccs2)c2c1C(=O)CC(C)(C)C2Br (stereo not given),15.5,50.7*,49.5,2.4,9.3,0.2,61.4*
COc1ccc(Cc2nc3c4c(ncn3n2)Oc2c(ccc3ccccc23)C4c2ccc(OC)c(OC)c2)cc1 (stereo not given),1.0,14.9,21.6,-5.0,0.3,2.1,.
CCOc1ccc(-c2c(C(=O)N/N=C/c3ccc(O)cc3)nnn2-c2nonc2N)cc1,4.7,0.6,3.7,20.7,6.6,6.4,.
Cc1ccc(Cc2c(-c3ccc(F)cc3)nc3c(C)cc(Br)cn23)cc1,.,59.0*,54.8*,-30.5,-38.9,-13.3,15.9
Cc1noc(C)c1COc1ccccc1C(=O)NC(C)c1ccc(F)cc1 (stereo not given),-0.8,-14.6,-2.5,-1.6,1.1,4.0,.
COc1ccccc1Cc1c(-c2ccc(F)cc2)nc2c(C)cc(Br)cn12,.,60.2*,31.9,4.1,-51.5,0.3,15.6
COc1cc(C(CCN2CCCC2)c2c(OC)cc(OC)c3c(-c4ccccc4)cc(=O)oc23)cc(OC)c1OC (stereo not given),59.6,-0.3,0.7,-18.8,-3.3,3.9,.
CSc1ccc(CN(C)C(=O)c2cccc(S(=O)(=O)N3CCN(Cc4ccccc4)CC3)c2)cc1,28.0,13.3,10.6,1.8,9.2,6.9,.
O=C(Nc1ccccc1)Nc1ncc([N+](=O)[O-])s1,-4.5,57.1*,-142.5,-42.0,-136.0,1.6,86.7*
Cc1ccccc1C(=O)N1CCN(c2ccc(NC(=O)CSc3ccc(Cl)cc3)cc2)CC1,49.7,61.2*,14.0,-10.2,15.0,7.9,71.2*
COc1ccc(OC)c(NC(=O)c2cccc(N3C(=O)C4C5C=CC(C6CC56)C4C3=O)c2)c1 (stereo not given),26.2,5.7,30.4,-8.0,1.9,-3.2,.
O=C1NC(=S)N/C1=C/c1cccnc1,-1.3,51.5*,-2.1,-6.3,11.6,-1.4,46.5*

# From PubChem
